# hgDAF12 agonist: hgDAF-12 agonism, primary luciferase screen | AID 687014 | HEK293 GAL4-hgDAF12 UAS-luciferase reporter, agonist luminescence; normalized to butyrate control | 370,000 tested, 1.8% active | activation, % at 6.8 µM;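 active means activation above a cutoff set at the mean of all screened compounds plus 3 SD, cut at about 10% in these data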;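 further: 0% = DMSO wells and 100% = sodium butyrate wells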
# ssDAF12 agonist: activators of S. stercoralis DAF-12 nuclear receptor. HEK293 ssDAF-12/GRIP1 lit1-tk-luc reporter, luminescence; % of 3 µM dafachronic acid response. activation, % at 6.8 µM. 370,000 tested, 1% active;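 active means activation above the mean over all tested compounds plus 3 SD, cut at about 0.9% in these data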;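 further: 0% = DMSO-only wells and 100% = 3 µM delta7-dafachronic acid wells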
# DAX1 inh-1: blocks DAX1 repression of SF-1 activated StAR promoter; 370,000 tested, 1.1% active; inhibition, % at 6.8 µM; HEK293T StAR-luciferase reporter, SF-1/DAX-1 repression relief;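 active means inhibition above the mean over all tested compounds plus 3 SD, cut at about 3.6% in these data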;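 further: 0% = DAX-1 cells with DMSO and 100% = cells lacking DAX-1 with DMSO; higher inhibition means more luminescence from relief of DAX-1 repression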
# hcDAF-12 act: activators of H. contortus DAF-12 nuclear receptor; HEK293 hcDAF-12 lit1-tk-luc reporter, luminescence; 0% DMSO, 100% Δ7-dafachronic acid; activation, % at 6.8 µM; 370,000 tested, 1.4% active; AID 652067;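 active means activation above the mean of all tested compounds plus 3 SD, cut at about 5.5% in these data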;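 further: 100% = response to 3 µM Δ7-dafachronic acid high control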
# GAA850 FXN act: activators of GAA850 frataxin (FXN) promoter | 360,000 tested, 0.56% active | HEK293 lucGAA850 FXN promoter luciferase reporter, 24 h; percent of 10 µM SAHA response | activation, % at 6 µM;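 active means activation above the average of all compounds screened plus 3 SD, cutoff fixed separately per campaign, cut at about 7.5% in these data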;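 further: 0% = DMSO wells and 100% = 10 µM SAHA wells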
# DAX1 inh-2: inhibitors of human orphan nuclear receptor DAX1 (NR0B1). HEK293 Gal4-DAX1 luciferase reporter, luminescence. P51843. 340,000 tested, 0.99% active. inhibition, % at 6.75 µM;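 active means inhibition above the mean over all tested compounds plus 3 SD, cut at about 4.2% in these data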;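 further: 0% = DAX1-transfected cells with DMSO and 100% = empty-vector control cells with DMSO; inhibition shows as a rise in luminescence from relieved DAX1 repression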
# Target sequence (P51843 207-470 limits assumed): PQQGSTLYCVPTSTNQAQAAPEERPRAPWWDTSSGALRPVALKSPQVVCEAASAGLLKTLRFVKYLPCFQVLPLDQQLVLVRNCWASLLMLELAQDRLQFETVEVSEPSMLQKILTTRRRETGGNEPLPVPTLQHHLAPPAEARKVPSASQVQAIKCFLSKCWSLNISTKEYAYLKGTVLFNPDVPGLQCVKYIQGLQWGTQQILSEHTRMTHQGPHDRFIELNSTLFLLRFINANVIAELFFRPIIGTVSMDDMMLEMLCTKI
# * hit, by the source's call; nt = no result shown. This is a sample that favours compounds with a hit; in the whole collection about 4.5% have one here.
SMILES,hgDAF12 agonist,ssDAF12 agonist,DAX1 inh-1,hcDAF-12 act,GAA850 FXN act,DAX1 inh-2
O=C(NC1CC1)c1sc2cc(F)ccc2c1Cl,2,-1,2,1,2,1
O=C(NCCC1=CCCCC1)NC1CCCCC1,11*,0,3,4,5,1
C(=NOCCc1ccccc1)c1ccncc1,8,1.3*,1,1,5,1
CC1(c2ccncc2)Nc2ccccc2-c2nc3ccccc3n21 (stereo unspecified),12*,-1,1,2,5,1
CCOc1ccccc1/C=N/NC(=O)c1cc(C(C)C)[nH]n1,-2,0,0,4,0,0
OCCCNCc1ccc(N(c2ccccc2)c2ccccc2)cc1,-2,-1,0,0,0,5.9*
CCCC1CCC2(CC1)CCC2OC(=S)Nc1cccc(Cl)c1 (stereo unspecified),-3,-2,nt,-2,nt,nt
Nc1ccc(-c2nc3ccc(N)cc3o2)cc1,12*,-2,2,-1,-1,4
CCOc1ccc(/C=C/C(=O)CCC(=O)O)cc1,3,-2,3,1,-3,5.8*
COc1ccc2oc(=O)c(C(=O)Nc3ccccc3-c3ccccc3)cc2c1,4,-2,0,1,-2,-1
c1ccc2c(c1)Cn1c-2nc2ccccc21,13*,0,3,6.0*,4,1
C=CCNC(=O)Nc1ccc2c(c1)[C@]1(CC(=O)N(CC(C)C)C1c1ccccc1)C(=O)N2C (stereo partly specified),0,-1,0,-2,nt,nt
O=C1C=C(C2OC(CO)C(O)C2O)C(=O)N1 (stereo unspecified),-1,-1,1,-1,1,5.9*
O=c1c2ccccc2cnn1-c1ccc(Cl)nn1,7,-1,0,-1,3,-1
CC1CCC2(CC1)CCN(CCCOC(=O)Nc1cccc(F)c1)C2=O (stereo unspecified),3,-2,-2,-2,nt,nt
COC(=O)C1CN(Cc2ccc(F)cc2)CCS(=O)(=O)N1Cc1ccc(OC)cc1 (stereo unspecified),2,-1,1,1,nt,nt
Cc1cc(C(=O)Cn2nc(C(=O)O)c3ccccc3c2=O)c(C)n1C1CC1,0,-2,1,-1,2,1
Cn1cc(C(=O)N2CCc3ccccc32)cn1,5,1.2*,2,6.5*,5,2
O=C(N/N=C/C1CC2CCC1C2)c1c[nH]c2ccccc12 (stereo unspecified),6,1,1,5.7*,4,0
Cc1ccc(Cc2c(-c3ccccc3)nc3ccc(Br)cn23)cc1,7,0,2,2,4,0
COC(=O)[C@]12C[C@H](CC(=O)N3CCC(c4ccccc4)CC3)C(=O)N(Cc3ccco3)C1=C[C@H](COCc1ccccc1)O[C@@H]2C,-1,-2,-1,-4,nt,nt
COc1cccc(OCc2cc(C(=O)N3CCNC(=O)C3Cc3ccccc3)no2)c1 (stereo unspecified),6,-1,4.2*,-1,3,1
COc1cc(NC(=O)c2[nH]c(C)c(C(C)=O)c2C)c(OC)cc1Cl,8,-1,nt,4,nt,nt
Cc1ccc(N2C(=O)[C@@H]3[C@H](C2=O)[C@H]2C=CC=NN2[C@@H]3C(=O)Nc2ccccc2)cc1,2,1.2*,0,3,2,-2
CC(=O)Cc1nsc(Nc2ccc(C)cc2)n1,12*,1,4.2*,5,0,3
SMILES,hgDAF12 agonist,ssDAF12 agonist,DAX1 inh-1,hcDAF-12 act,GAA850 FXN act,DAX1 inh-2
COCCCNc1oc(/C=C/c2ccccc2)nc1C#N,12*,0,3,5,5,3
c1ccc(-c2nnc(-c3ccccn3)nn2)nc1,13*,0,3,4,6,3
Cn1c(C(=O)NC2CCCCC2)cc2sccc21,8,0,2,6.0*,1,1
CN(C)S(=O)(=O)c1ccc2nc(COCc3nc4ccc(S(=O)(=O)N(C)C)cc4[nH]3)[nH]c2c1,2,-1,nt,3,nt,nt
CCOC(=O)C(=CNNc1c(C)csc1C(=O)OC)C(=O)OCC,-1,0,0,6.3*,1,1
CCCCCCC[C@@H](C/C=C/CCC(=O)N(C)C/C(=C/Cl)C/C(=C\C(=O)N1C[C@H](O)CC1=O)OC)OC,-4,-2,-2,-2,0,-1
FC(F)(F)c1nnc2c(Sc3ccccc3)nc3ccccc3n12,6,0,1,4,1,0
C[C@@H]1C2CC(C/C2=N\NC(=O)c2ccncc2)C1(C)C (stereo partly specified),5,0,0,-1,0,0
CC(C)CN(/C=N/c1sc2c(c1C#N)CCCCC2)CC(C)C,1,-1,0,-2,0,-1
Cc1ccc(OCCn2c(=O)n(C)c3ccccc32)cc1,13*,0,2,3,6,0
CSc1ccccc1NC(=O)c1cc(-c2ccc3c(c2)OCO3)on1,4,0,0,1,2,1
Cc1occc1C(=O)N/N=C/c1ccc(Br)s1,8,0,2,1,4,2
O=c1cc(-c2ccccc2)oc2ccc(Cl)cc12,8,-1,3.9*,3,6,3
COc1ccc(C(=O)NNC(=O)CSc2ccccc2)cc1,-2,-2,1,0,2,4.5*
COC[C@@H](O)[C@H]1OCc2cccc(OC)c2[C@@H]1/C=C/c1ccccc1,-3,-2,0,-2,nt,nt
O=c1c2ccccc2[nH]n1[C@@H](Cc1ccccc1)Cn1cc(-c2ccc(-c3ccccc3)cc2)nn1,3,-2,0,-3,nt,nt
COc1ccc(-c2cnnn2-c2ccc(NC(=O)/C=C/c3ccc(OC)c(OC)c3)cc2)cc1,0,-1,-1,-4,1,0
Cc1cc(C(=O)CN2C(=O)NC3(CCCCC3)C2=O)c(C)n1Cc1ccco1,11*,2.6*,4.0*,4,6,7.1*
Nc1nc(NCCCN2CCOCC2)nc(Nc2ccccc2F)c1[N+](=O)[O-],-4,-1,0,-2,1,4.5*
c1ccc(Nc2ccnc(Nc3ccccc3)n2)cc1,11*,0,1,2,3,2
O=C(NC1CCCCN(Cc2cccc(C(F)(F)F)c2)C1=O)c1ccc(F)cc1 (stereo unspecified),-1,-2,-2,-1,nt,nt
O=C(OCc1cn(Cc2cccc(F)c2)nn1)N1CCOCC1,0,-1,2,3,nt,nt
Cc1ccccc1S(=O)(=O)N1CCCc2nc(C)c(C)cc21,1,-1,0,-2,nt,nt
CCc1ccc(Nc2nnc(SCC(=O)N(C)C3CCS(=O)(=O)C3)s2)cc1 (stereo unspecified),12*,0,2,1,3,1
CN(C)c1ccc2c(c1)C(=NO)c1ccccc1-2,nt,nt,nt,nt,1,4.4*
